Source: PubChem (NMMLSC)
Shown are actives, neighbours in structure and some others; about 1.2% of the full set was active somewhere.
RGS8-Gao: modulates binding of RGS8 to human Galphao; P09471; multiplexed bead flow cytometry; actives lie on both sides; response (percent of control binding), % at 10 µM; 220,000 compounds, 0.34% hits; in the data active = response below about 60% or above about 140%; inactive = in between;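 also: Galphao activated as the GDP aluminium fluoride complex binding bead-coupled RGS8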
Target sequence (P09471 whole entry, looked up): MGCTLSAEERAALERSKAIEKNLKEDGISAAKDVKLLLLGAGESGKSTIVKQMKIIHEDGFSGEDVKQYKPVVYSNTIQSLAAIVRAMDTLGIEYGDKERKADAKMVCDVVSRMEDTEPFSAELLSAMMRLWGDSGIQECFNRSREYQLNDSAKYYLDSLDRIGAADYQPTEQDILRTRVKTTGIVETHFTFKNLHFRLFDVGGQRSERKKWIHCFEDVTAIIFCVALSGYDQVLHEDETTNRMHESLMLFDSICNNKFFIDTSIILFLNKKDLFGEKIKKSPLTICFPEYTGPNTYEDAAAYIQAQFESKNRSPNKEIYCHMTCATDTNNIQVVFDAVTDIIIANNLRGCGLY
Avidin fluor: avidin bead compound fluorescence profile; Avidin beads, compound fluorescence 488/530 nm, flow cytometry; active compounds read high; fluorescence (KMESF) at 10 µM; 220,000 compounds, 0.38% hits; AID 1775; in the data active = fluorescence above about 47
RGS16-Gao HTS: RGS16-Galphao interaction regulator (human). O15492+P09471. bead-based flow cytometry RGS16-Galphao binding, fluorescence; actives lie on both sides. binding response (% of control), % at 10 µM. 220,000 compounds, 0.38% hits;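 also: Galphao activated by GDP with aluminum fluoride before binding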
RGS7-Gao reg: human RGS7-Galphao interaction regulation; 220,000 compounds, 0.35% hits; AID 1439; P09471; Multiplexed bead flow cytometry, RGS7-Galphao binding; actives lie on both sides; binding response (% of control), % at 10 µM; in the data active = binding response below about 49% or above about 150%; inconclusive = no clear call, values can overlap the other calls; inactive = in between;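 also: fluorescent Galphao held in activated GDP-AlF4 state binding bead-coupled RGS7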
RGS4-Gao reg: modulates binding of RGS4 to human Galphao | binding response (% of control), % at 10 µM | AID 1415 | Multiplexed bead flow cytometry; actives lie on both sides | 220,000 compounds, 0.33% hits | P09471; in the data active = binding response below about 49% or above about 150%; inactive = in between;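 also: fluorescent Galphao activated with aluminum fluoride binding bead-coupled RGS4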
GSH bead fluor: compound fluoresces at 488/530 nm on GSH beads; GSH beads flow cytometry, compound fluorescence 488/530 nm; active compounds read high; fluorescence (KMESF) at 10 µM; 190,000 compounds, 0.25% hits; in the data active = fluorescence above about 89;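 also: glutathione beads carrying GST-tagged Bcl family fusion proteins plus one bare bead set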
RGS-Gao: modulates binding between human RGS4 and Galphao; RGS4–Galpha-o binding response, % at 10 µM; 1,600 compounds, 99% hits; shares compounds with RGS16-Gao HTS; multiplexed bead flow cytometry, RGS–Galpha-o binding;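 also: fluorescently labeled Galpha-o bound to GDP with aluminium fluoride binding biotinylated RGS beads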
Target sequence (P09471 whole entry, looked up): as above
Target sequence (P49798 whole entry, looked up): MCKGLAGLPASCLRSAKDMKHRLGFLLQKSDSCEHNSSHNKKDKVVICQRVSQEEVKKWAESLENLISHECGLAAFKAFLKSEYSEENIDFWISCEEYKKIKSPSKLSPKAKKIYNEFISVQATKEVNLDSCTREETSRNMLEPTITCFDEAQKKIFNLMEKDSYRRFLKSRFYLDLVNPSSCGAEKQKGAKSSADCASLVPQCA
Biotin-avidin: interferes with biotinylated probe binding to avidin beads | AID 1783 | 1,700 tested, under 10 active | streptavidin beads, fluorescein-biotin binding, flow cytometry | inhibition, % at 10 µM | shares compounds with RGS16-Gao HTS;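 active = inhibition above 50%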;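 also: median green fluorescence of gated singlet beads compared with DMSO control wells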
RGS8-Gao confirm: confirmation of regulators of human RGS8-Galphao interaction; shares compounds with RGS16-Gao HTS; bead-based flow cytometry RGS8-Galphao binding, fluorescence; actives lie on both sides; binding response (% of control), % at 10 µM; 1,700 compounds, 3% hits; in the data active = binding response below about 72% or above about 130%; inactive = in between;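 also: Galphao activated as GDP AlF4 complex before binding bead RGS8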
RGS7-Gao single: RGS7-Galphao interaction regulation, single point confirmation; shares compounds with RGS16-Gao HTS; 1,700 compounds, 7.8% hits; response (percent of control binding), % at 10 µM; bead-based flow cytometry RGS7-Galphao binding; actives lie on both sides; in the data active = response below about 75% or above about 130%; inactive = in between;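 also: fluorescent Galphao activated with GDP and aluminum fluoride binding bead-coupled RGS7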
RGS16-Gao single: confirmation of regulators of human RGS16-Galphao interaction; 1,700 compounds, 4% hits; bead-based flow cytometry, RGS16-Galphao binding; actives lie on both sides; shares compounds with RGS16-Gao HTS; AID 1838; response (% of control binding), % at 10 µM; in the data active = response below about 74% or above about 130%; inactive = in between;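 also: Galphao activated as the GDP aluminium fluoride complex binding bead-coupled RGS16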
RGS4-Gao confirm: RGS4-Galphao interaction regulation, single point confirmation; RGS4-Galphao binding, multiplexed bead flow cytometry; actives lie on both sides; AID 1840; binding response (% of control), % at 10 µM; 1,700 compounds, 4% hits; shares compounds with RGS16-Gao HTS; in the data active = binding response below about 74% or above about 130%; inactive = in between
RGS19-Gao conf: RGS19-Galphao interaction regulation, single point confirmation; shares compounds with RGS16-Gao HTS; bead-based flow cytometry RGS19-Galphao binding; actives lie on both sides; response (percent of control binding), % at 10 µM; 1,700 compounds, 5% hits; AID 1841; in the data active = response below about 50% or above about 160%; inactive = in between
A number is an active result; n = inactive; u = inconclusive; x = no result shown; [ ] = another dose, or the depositor's remark. Unless noted, no rule for the calls is given here.

SMILES	RGS8-Gao	Avidin fluor	RGS16-Gao HTS	RGS7-Gao reg	RGS4-Gao reg	GSH bead fluor	RGS-Gao	Biotin-avidin	RGS8-Gao confirm	RGS7-Gao single	RGS16-Gao single	RGS4-Gao confirm	RGS19-Gao conf
COc1cccc(CNC(=O)C2CCN(S(=O)(=O)c3ccc4c(c3)CCC(=O)N4)CC2)c1	141[activator]	n	n	n	n	n	110	n	n	n	n	n	n
C=CCn1c(COc2cc(C)ccc2C(C)C)nnc1SCC(=O)c1c(N)n(C)c(=O)n(C)c1=O	n	n	n	n	n	n	x	x	x	x	x	x	x
O=S(=O)(c1ccc(Cl)cc1)N1CCN(C(=S)Nc2ccccc2F)CC1	n	n	n	n	n	n	x	x	x	x	x	x	x
O=C(Cc1ccccc1[N+](=O)[O-])NCc1ccc(Cl)cc1Cl	n	n	n	n	n	n	x	x	x	x	x	x	x
Clc1ccc(-c2csc3ncnc(Cl)c23)cc1	n	n	n	n	n	n	x	x	x	x	x	x	x
Cc1ccc(N2C(N)=C(C#N)C(c3cccs3)C3=C2CC(C)(C)CC3=O)cc1 (stereo not drawn)	n	n	197[activator]	n	197[activator]	n	x	n	n	n	n	n	n
CC(CCC(=O)O)C1CC[C@@]2(C)C3C(=O)CC4C(C)(C)C(O)CC[C@]4(C)C3C(=O)C[C@]12C (stereo partly drawn)	56.8	n	n	u	n	x	88.8	n	n	n	n	n	n
N#C/C(=C\c1ccc[nH]1)C(=O)N1CCCCC1	n	n	n	u	n	x	x	x	x	x	x	x	x
COc1ccccc1OCCOCCOc1c(C)cc(C)cc1Br	n	n	226.9[activator]	n	n	n	110.3	n	n	n	n	n	n
Cc1ccccc1-n1c(SCC(=O)NC(N)=O)nc2sc(-c3ccccc3)cc2c1=O	n	n	-3.3	n	n	n	81	n	n	n	n	n	n
O=C(Nc1ccc2ccccc2c1)c1onc2c1CCCC2	n	57	n	n	n	n	x	x	x	x	x	x	x
COCc1cc(C)nc(OCC(=O)N/N=C/c2ccc(O)cc2O)c1C#N	55	n	n	n	n	n	55	n	n	n	n	n	n
COCC(=O)Nc1ccc(OC)c(Cl)c1	52	n	n	n	n	n	98	n	n	n	n	n	n
Cc1[nH]c2ccccc2c1/C=N/Nc1ccc([N+](=O)[O-])cc1S(=O)(=O)Nc1ccc(Cl)cc1	n	n	n	n	n	n	x	x	x	x	x	x	x
CCC(C)NC(=O)C1c2ccccc2C(=O)N1Cc1ccc(OC)cc1OC (stereo not drawn)	147.0[activator]	n	n	n	n	n	137.5	n	n	n	n	n	n
O=C1c2cccc3c(O)ccc(c23)C(=O)N1Cc1ccccc1	n	81	185.7[activator]	164.4[activator]	181.3[activator]	162	x	n	126.5[activator]	264.1[activator]	202.8[activator]	203.9[activator]	218.6[activator]
Cc1cc(C)n(-c2cc(N3CCN(C(=O)c4cccc(Br)c4)CC3)ccc2[N+](=O)[O-])n1	n	n	n	n	n	n	x	x	x	x	x	x	x
Cc1cc(=O)c(C(=O)O)nn1-c1ccccc1	n	n	n	n	n	n	x	x	x	x	x	x	x
CCOC(=O)c1cccc(NC(=O)Cn2c(CC(=O)NC)nc3ccccc32)c1	n	n	191.0[activator]	n	171.5[activator]	n	x	n	n	n	n	n	n
CCOC(=O)C(C(=O)OCC)C1OC(=O)c2cc3c(cc21)C(=O)OC3C(C(=O)OCC)C(=O)OCC (stereo not drawn)	n	200	n	359[activator]	n	n	141	n	n	n	n	n	n
Oc1ccc(/C=N/Nc2ncnc3nc[nH]c23)cc1	52.2	n	n	u	37.0	x	x	n	n	n	n	n	n
COc1cc2c3c(c1OC)C1(C=CC(=O)C=C1)CC3N(C(=O)c1ccccc1)CC2 (stereo not drawn)	n	120	n	156[activator]	n	n	105	x	x	x	x	x	x
COc1ccc(CNC(=O)N[C@@H](CC(C)C)C(=O)O)cc1OC	n	n	n	u	n	x	x	x	x	x	x	x	x
CCCN(C(=O)C(=O)Nc1ccc2nc3n(c(=O)c2c1)CCCCC3)c1ccc(OCC)cc1	n	n	n	u	n	x	x	x	x	x	x	x	x
COc1ccc(S(=O)(=O)N2CCC(N3CCCCC3)CC2)cc1	n	n	n	n	n	n	x	x	x	x	x	x	x
SMILES	RGS8-Gao	Avidin fluor	RGS16-Gao HTS	RGS7-Gao reg	RGS4-Gao reg	GSH bead fluor	RGS-Gao	Biotin-avidin	RGS8-Gao confirm	RGS7-Gao single	RGS16-Gao single	RGS4-Gao confirm	RGS19-Gao conf
O=C(NCC1(c2ccccc2)CCCC1)C(=O)N1CCOCC1	n	n	21	n	n	n	83	n	n	n	n	n	n
O=C(COc1ccc2ccccc2c1)NCCNC(=O)COc1ccc2ccccc2c1	n	n	n	n	n	n	x	x	x	x	x	x	x
CC(C)CCN1CCN(Cc2cccc3cccnc23)CC1CCO (stereo not drawn)	n	n	n	n	n	n	x	x	x	x	x	x	x
CCCN1CCN(CCCNC(=O)CCNC(=O)Cn2ccc3ccccc3c2=O)CC1	141.7[activator]	n	n	n	n	n	103.6	n	n	n	n	n	n
COc1ccc(CNC(N)=O)cc1OC	n	n	n	n	n	n	x	x	x	x	x	x	x
N#CC1=C2SCCN2C(=O)C(C#N)C12CCCCC2 (stereo not drawn)	13	x	-10	-0.9	-15	n	x	n	n	n	n	n	n
O=C(NC1(C(F)(F)F)NC(=O)N(Cc2ccccc2)C1=O)c1cccnc1 (stereo not drawn)	n	n	n	n	n	n	x	x	x	x	x	x	x
CC(C)c1cccc(C(C)C)c1OCCCCN1CCCC1	x	x	x	x	x	n	x	n	n	n	n	n	n
Cc1ccc(S(=O)(=O)NNC(=O)CCCCC(=O)NNS(=O)(=O)c2ccc(C)cc2)cc1	n	n	n	n	n	n	x	x	x	x	x	x	x
CC(=O)N1CCN(c2ccc([N+](=O)[O-])c(-n3nc(C)cc3C)c2)CC1	60	n	n	n	n	n	79	n	n	n	n	n	n
O=C(CSc1nc2ccc(Cl)cc2[nH]1)NCCc1ccccc1	n	n	n	n	n	n	x	x	x	x	x	x	x
CN(c1ccccc1)P(=O)(N(C)c1ccccc1)N(C)c1ccccc1	n	n	n	n	n	n	x	x	x	x	x	x	x
Cc1ccc(S(=O)(=O)NC2(C(F)(F)F)C(=O)Nc3c2c(=O)[nH]c(=O)n3-c2ccccc2)cc1 (stereo not drawn)	n	88	n	162.1[activator]	n	n	113.0	n	n	n	n	n	n
Cc1ccc(C(C(=O)NC(C)(C)C)N(Cc2ccccc2)C(=O)c2snc(C(N)=O)c2N)o1 (stereo not drawn)	n	128	n	161.5[activator]	n	n	109.8	n	n	n	n	n	n
